# Hit rate of the full screen: of about 310,000 compounds, about 14,000 (4.5%) showed an effect of 50% or more. The effect is printed as a negative number. This excerpt belongs to a sample that is enriched for strong results.
# Molecular target: human ether-à-go-go-related gene (hERG) potassium channel (human, UniProt Q12809)
# Experiment: primary screen, population patch clamp on CHO cells stably expressing hERG; higher = less effect of the substance
# 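Also: peak tail current of the secondary pulse compared with the same well before compound.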
# Sequence of human ether-à-go-go-related gene (hERG) potassium channel (Q12809 whole entry, looked up): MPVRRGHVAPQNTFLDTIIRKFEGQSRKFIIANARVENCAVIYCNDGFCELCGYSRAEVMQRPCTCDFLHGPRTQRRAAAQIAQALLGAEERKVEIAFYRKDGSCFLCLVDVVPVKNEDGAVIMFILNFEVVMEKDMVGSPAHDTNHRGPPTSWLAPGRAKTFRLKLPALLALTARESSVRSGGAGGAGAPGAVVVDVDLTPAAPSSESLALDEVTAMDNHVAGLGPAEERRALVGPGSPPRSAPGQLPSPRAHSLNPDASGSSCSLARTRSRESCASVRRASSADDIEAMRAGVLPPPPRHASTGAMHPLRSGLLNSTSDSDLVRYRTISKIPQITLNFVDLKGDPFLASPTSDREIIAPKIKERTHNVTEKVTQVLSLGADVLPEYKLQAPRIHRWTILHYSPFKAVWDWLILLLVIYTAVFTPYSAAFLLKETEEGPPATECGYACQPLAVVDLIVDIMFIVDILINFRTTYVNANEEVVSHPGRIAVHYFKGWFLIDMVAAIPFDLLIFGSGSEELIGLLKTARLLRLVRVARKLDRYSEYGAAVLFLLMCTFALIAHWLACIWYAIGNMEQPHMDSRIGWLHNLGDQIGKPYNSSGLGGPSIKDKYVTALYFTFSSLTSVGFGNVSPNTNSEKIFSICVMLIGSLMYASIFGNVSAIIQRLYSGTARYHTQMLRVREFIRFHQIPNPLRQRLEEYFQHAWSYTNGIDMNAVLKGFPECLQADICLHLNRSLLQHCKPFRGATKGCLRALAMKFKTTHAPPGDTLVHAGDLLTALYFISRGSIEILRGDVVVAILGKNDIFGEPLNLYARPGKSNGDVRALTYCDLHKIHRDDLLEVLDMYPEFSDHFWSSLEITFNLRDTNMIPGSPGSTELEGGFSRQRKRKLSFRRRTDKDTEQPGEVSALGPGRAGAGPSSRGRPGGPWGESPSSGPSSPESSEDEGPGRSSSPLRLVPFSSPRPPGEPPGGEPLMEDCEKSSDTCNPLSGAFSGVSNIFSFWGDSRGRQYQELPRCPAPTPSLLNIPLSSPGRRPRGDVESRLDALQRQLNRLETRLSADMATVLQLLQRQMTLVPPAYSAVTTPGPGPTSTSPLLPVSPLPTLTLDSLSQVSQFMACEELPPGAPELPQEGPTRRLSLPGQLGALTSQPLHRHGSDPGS
row,SMILES,"hERG current change (%, negative = inhibition) at 10uM [%]"
1,COC(=O)C1CCN(Cc2c(C(=O)N3C[C@@H](C)O[C@@H](C)C3)nc3ccc(Cl)cn23)CC1,21.1
2,CC1CC1C(=O)OCC(=O)NC(=O)c1ccccc1 (stereo not shown),6.93
3,CC1=C(C(=O)OCC2CCCO2)C(c2ccccc2)C2=C(CCCC2=O)N1 (stereo not shown),11.2
4,CCCC(=O)Nc1nnc(SCC(=O)N2C(C)CCCC2C)s1 (stereo not shown),-50.1
5,O=S(=O)(c1ccc(Nc2ccc(-c3ccc4c(c3)OCCO4)nn2)cc1)N1CCCC1,5.27
6,C/C(=N\NC(=O)CCc1ccc(S(=O)(=O)N2CCOCC2)cc1)c1ccc(Br)cc1,6.98
7,CC(C)(C)c1ccc(C(=O)N2CCNC(=O)C2CC(=O)Nc2ccc(F)cc2)cc1 (stereo not shown),13.9
8,C=C(C)CCC1(C)NC(=O)N(c2ccccc2)N1 (stereo not shown),-4.03
9,CN(C)CC(O)CN(c1ccccc1)c1ccccc1 (stereo not shown),-54
10,Cn1c(CNC(=O)CNC(=O)Cc2ccc(Cl)cc2)cc(=O)n(C)c1=O,18.9
11,Cc1ccccc1NC(=O)/C(=C\c1cccs1)NC(=O)c1ccco1,-7.17
12,OCC1CCCN(c2nc(CN3CCCCC3)nc3scc(-c4ccccc4)c23)C1 (stereo not shown),-63.7
13,Fc1cccc(Cl)c1Cn1nnc(-c2ccc3c(c2)OCO3)n1,-1.37
14,C/C=C(\C)CN1CCC(n2nccc2NC(=O)c2ccc(OC)cc2)CC1,2.92
15,CCOc1ccccc1N1CCN(Cc2ccc(OC)c(OC)c2)CC1,-69.2
16,O=C(COC(=O)C(Cc1ccccc1)NC(=O)c1ccccc1)c1ccccc1 (stereo not shown),-1.84
17,O=C(COc1ccc(Br)cc1CO)Nc1ccccc1F,-2.36
18,O=C(CCCOc1ccc(Cl)cc1)NCCc1ccccc1,5.77
19,CCCCCn1c(=O)[nH]c2cc(C(=O)Nc3ccc(OC)cc3)ccc2c1=O,14.9
20,Cc1noc(C)c1C(=O)Nc1nc(-c2cccs2)cs1,-56.9
21,COc1ccc(C(=O)COc2ccc3ccc(=O)oc3c2)cc1,-3.32
22,Cc1cc(C)cc(-n2ncc3c2CCCC3NC(=O)C2CCC2)c1 (stereo not shown),-76
23,CCOC(=O)N1CCN(C(=O)C2CCN(S(=O)(=O)N3CCCC3)CC2)CC1,6.91
24,CCN(C(=O)COC(=O)Cc1c[nH]c2ccccc12)c1c(N)n(Cc2ccccc2)c(=O)[nH]c1=O,16.3
25,CCC1(c2ccccc2)NC(=O)N(CC(=O)Nc2cc(S(=O)(=O)N3CCOCC3)ccc2OC(C)C)C1=O (stereo not shown),-55.7
26,Cc1nn(-c2ccccc2)c2c1C(c1ccc(Cl)cc1)N(c1ccccc1)C(=O)N2 (stereo not shown),-64.6
27,CCOC(=O)C1(Cc2ccccc2C(F)(F)F)CCN(C2CCSC2)CC1 (stereo not shown),-25.2
28,CC(C)(C)c1ccc(C(=O)N2CCC3(CC2)NCCc2[nH]cnc23)cc1,-8.51

row,SMILES,"hERG current change (%, negative = inhibition) at 10uM [%]"
1,CC(C)NC(=S)N/N=C1\CCCc2ccccc21,10.4
2,CCOC(=O)c1cn2nc(Oc3ccc(OC)cc3)ccc2n1,4.29
3,CCOC(=O)c1cc2c(=O)n3cccc(C)c3nc2n(Cc2ccco2)c1=NC(=O)c1ccccc1,-37.2
4,CCN(CC)CCCN(Cc1cc2cc3c(cc2[nH]c1=O)OCO3)C(=S)Nc1ccccc1,-45.9
5,COc1cc(CNCc2ccccn2)ccc1OCC(=O)NC1CCCCC1.Cl,-14.5
6,COc1cc(C(=O)NCc2ncccc2C)ccc1OC1CCN(C(C)=O)CC1,6.34
7,CCC(C)NS(=O)(=O)c1ccc(F)c(C(=O)Nc2c(F)cc(F)cc2Br)c1 (stereo not shown),-60.8
8,Cc1ccc2[nH]c(=O)c(CN(CCCN3CCOCC3)C(=O)NC3CCCCC3)cc2c1,-25.7
9,COc1ccc(-c2nc3ccccc3c(=O)n2N)cc1,-13.7
10,CC(C)CNC(=S)N1CCC(NC(=O)C23CC4CC(CC(C4)C2)C3)CC1,-7.73
11,COc1ccc2[nH]c(C)c(C(=O)CN3CCN(C/C=C/c4ccccc4)CC3)c2c1,-25.8
12,O=C(N/N=C/c1cccnc1)c1ccccc1,17.3
13,CCc1ccccc1OCCCCN1CCCC1.O=C(O)C(=O)O,-40
14,Cc1cc(N2CCN(C)CC2)nc2ccc(NC(=S)NCc3cccs3)cc12,-56.3
15,CN(Cc1ccccc1)Cc1nc2c(c(=O)n(C)c(=O)n2C)n1Cc1ccccc1Cl,-5.6
16,CCOCC(O)CSCc1ccc(Cl)cc1 (stereo not shown),1.1
17,COCCSc1ccccc1C(=O)Nc1nccs1,-2.77
18,CCOC(=O)CSC1=C(C#N)C(c2ccc(C)cc2)C(C(=O)OC)C(=O)N1 (stereo not shown),-4.56
19,COc1cc2c(cc1OC)CN(C(=O)COc1ccc(C)c(C)c1)CC2,-11.9
20,COc1cc(NC(=O)C(C)Oc2ccccc2)cc(OC)c1 (stereo not shown),-2.9
21,O=C(/C=C/c1ccco1)N/C(=C\c1ccco1)C(=O)NCCc1nc2ccccc2[nH]1,-22.6
22,CN1CCN(C(N)=NC(=O)c2ccccc2)CC1,6.76
23,O=C(COC(=O)c1cnccn1)Nc1ccc2c(c1)OCO2,7.23
24,Cn1c(=O)c2c(nc(CN3CCN(C(=O)c4ccco4)CC3)n2Cc2ccc(F)cc2)n(C)c1=O,-44.8
25,COc1cc2c(C(=O)O)c(C)n(C)c2cc1Br,20.3
26,COc1ccccc1NC(=O)N1CCN(c2ccc3nncn3n2)CC1,-23.1
27,COc1ccc(CCNC(=O)c2cc3c(=O)n4ccccc4nc3n(C3CCCCC3)c2=N)cc1,-81.3

# From article PMC4336329 (PLoS ONE, 2015)
